# Test results published in PubChem BioAssay (Tox21).
# Inconclusive results are not listed. A call without a number means that no potency is given here. Calls of active or inactive are those of the source. Unless noted, the call rests on the fitted dose curve; in most records, active means well fitted curve in the direction sought with a large enough effect in the repeat runs; inconclusive means weak or mixed curves; inactive means no such curve, though single readings can be large; an effect the other way counts as inactive or inconclusive.
# What was measured:
# [1] = qHTS assay to identify small molecule antagonists of the glucocorticoid receptor (GR) signaling pathway - cell viability counter screen (AID 720693); further: nearly all actives have a fitted effect of over 55% in size; further: potency means the concentration at half of the fitted maximal effect
# [2] = qHTS assay for identifying genotoxic compounds that show differential cytotoxicity against isogenic chicken DT40 cell lines with known DNA damage response pathways - wild type cell line (AID 743012); further: nearly all actives have a fitted effect of over 60% in size; further: potency means the concentration at half of the fitted maximal effect
# Procedure, shortened: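 CellTiter-Glo luminescence readout of viability in wild type DT40 cells after 40 h compound exposure at 37 C/5% CO2; 300 cells/well; reagent incubated 30 min at room temperature before reading.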
# [3] = qHTS assay for identifying genotoxic compounds that show differential cytotoxicity against isogenic chicken DT40 cell lines with known DNA damage response pathways - Rev3 mutant cell line (AID 743014); further: nearly all actives have a fitted effect of over 55% in size; further: potency means the concentration at half of the fitted maximal effect
# [4] = qHTS assay for identifying genotoxic compounds that show differential cytotoxicity against isogenic chicken DT40 cell lines with known DNA damage response pathways - Rad54/Ku70 mutant cell line (AID 743015); further: nearly all actives have a fitted effect of over 60% in size; further: potency means the concentration at half of the fitted maximal effect
# [5] = qHTS assay to identify small molecule antagonists of the androgen receptor (AR) signaling pathway - cell viability counter screen (AID 743033; further: nearly all actives have a fitted effect of over 45% in size)
# [6] = qHTS assay to identify small molecule antagonists of the androgen receptor (AR) signaling pathway using the MDA cell line - cell viability counter screen (AID 743041; further: nearly all actives have a fitted effect of over 45% in size)
# Procedure, shortened: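 In this qHTS counter assay, fluorescence intensity after CellTiter-Fluor addition indicated viability of MDA-kb2 AR-luc cells given compounds and R1881 for 16 h at 37C.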
# [7] = qHTS assay to identify small molecule antagonists of the thyroid receptor (TR) signaling pathway - cell viability counter screen (AID 743064); further: nearly all actives have a fitted effect of over 50% in size; further: potency means the concentration at half of the fitted maximal effect
# Procedure, shortened: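 CellTiter-Fluor readout, 30 min at 37 °C/5% CO2, following 23.5 h incubation of GH3.TRE-Luc cells with test compound and 1 nM T3 (final).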
# [8] = target: Androgen receptor (Homo sapiens) (UniProt P10275); assay: qHTS assay to identify small molecule antagonists of the androgen receptor (AR) signaling pathway (AID 743035; active means well fitted inhibition curve with a large enough effect in the signal ratio in the repeat runs, not every such curve was filed as active; the % refers to the signal ratio)
# Androgen receptor (Homo sapiens), sequence (P10275 whole entry, looked up): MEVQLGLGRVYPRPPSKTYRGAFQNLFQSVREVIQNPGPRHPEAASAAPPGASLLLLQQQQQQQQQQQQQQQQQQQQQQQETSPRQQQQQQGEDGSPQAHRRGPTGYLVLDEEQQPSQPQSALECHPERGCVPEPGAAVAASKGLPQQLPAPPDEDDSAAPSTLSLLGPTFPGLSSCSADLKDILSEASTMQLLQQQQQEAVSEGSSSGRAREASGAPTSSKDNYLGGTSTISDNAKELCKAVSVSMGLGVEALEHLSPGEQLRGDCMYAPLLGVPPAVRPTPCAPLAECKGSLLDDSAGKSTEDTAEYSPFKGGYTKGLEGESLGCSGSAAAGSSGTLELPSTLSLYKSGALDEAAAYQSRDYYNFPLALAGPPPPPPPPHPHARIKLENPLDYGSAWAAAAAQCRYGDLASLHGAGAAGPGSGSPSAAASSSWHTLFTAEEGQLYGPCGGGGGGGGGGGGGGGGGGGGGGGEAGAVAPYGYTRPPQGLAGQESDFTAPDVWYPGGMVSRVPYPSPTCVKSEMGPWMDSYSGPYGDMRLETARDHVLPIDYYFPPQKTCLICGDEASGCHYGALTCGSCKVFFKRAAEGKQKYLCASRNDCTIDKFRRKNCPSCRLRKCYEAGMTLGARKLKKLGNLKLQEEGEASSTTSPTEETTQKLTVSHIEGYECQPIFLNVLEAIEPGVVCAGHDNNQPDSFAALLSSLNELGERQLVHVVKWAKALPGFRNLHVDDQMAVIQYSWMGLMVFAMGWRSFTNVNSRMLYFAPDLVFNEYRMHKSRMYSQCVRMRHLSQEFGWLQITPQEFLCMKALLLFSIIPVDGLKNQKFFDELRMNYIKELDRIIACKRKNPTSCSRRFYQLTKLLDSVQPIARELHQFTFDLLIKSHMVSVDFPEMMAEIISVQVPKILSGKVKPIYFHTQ
# Procedure, shortened: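 AR-bla HEK293 reporter cells; 4 h settle at 37C/5% CO2; compound + R1881 agonist, 16 h at 37C; LiveBLAzer B/G FRET substrate 2 h RT; fluorescence intensity read. qHTS format.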
# [9] = target: Androgen receptor (Homo sapiens) (UniProt P10275); assay: qHTS assay to identify small molecule agonists of the androgen receptor (AR) signaling pathway using the MDA cell line (AID 743040; further: nearly all actives have a fitted effect of over 20% in size)
# Procedure, shortened: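 Cell-based luciferase reporter: MDA-kb2, MMTV promoter (AR + GR response elements). 16 h compound exposure at 37C; ONE-Glo, 30 min RT, luminescence.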
# [10] = target: Androgen receptor (Homo sapiens) (UniProt P10275); assay: qHTS assay to identify small molecule antagonists of the androgen receptor (AR) signaling pathway using the MDA cell line (AID 743042; further: nearly all actives have a fitted effect of over 55% in size)
# Procedure, shortened: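 MDA-kb2 cells (human breast carcinoma, stably carrying an MMTV-luciferase reporter responsive to AR and GR) were plated at 3,000 cells/well and preincubated 5 hr at 37C, then given compound plus R1881 agonist for 16 h. ONE-Glo luminescence was read.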
Structure (SMILES),Potency [1],Potency [2],Potency [3],Potency [4],outcome [5],outcome [6],Potency [7],Potency [8],outcome [9],outcome [10]
Cc1nc2ccccc2c(=O)o1,inactive,inactive,inactive,inactive,inactive,inactive,,,,
N#CCCOCCOCCC#N,inactive,inactive,61.1 µM (active),inactive,inactive,inactive,inactive,,,
CC1(N)CCC(C(C)(C)N)CC1 (centres undefined),inactive,inactive,inactive,inactive,inactive,inactive,,,,
CCCCCCCCCCCCCCCC(=O)NCCO,inactive,inactive,inactive,inactive,inactive,inactive,,,,
CN=C(NC#N)NCCSCc1csc(N=C(N)N)n1,inactive,inactive,inactive,inactive,inactive,inactive,inactive,,,
NS(=O)(=O)c1ccc(Cl)c(S(N)(=O)=O)c1,inactive,inactive,inactive,inactive,inactive,inactive,inactive,,,
NS(=O)(=O)c1cc2c(cc1Cl)NC(CC1CCCC1)NS2(=O)=O (centres undefined),inactive,inactive,inactive,inactive,inactive,inactive,inactive,,,
CC(=O)OC(C(=O)c1ccccc1)c1ccccc1 (centres undefined),inactive,inactive,inactive,inactive,inactive,inactive,,inactive,inactive,inactive
Nc1cc(Cl)cc(S(=O)(=O)O)c1O,inactive,inactive,inactive,inactive,inactive,inactive,inactive,,,
C1=C\CC/C=C\CC/1,inactive,inactive,inactive,inactive,inactive,inactive,inactive,,,
O=CN1CCOCC1,inactive,inactive,inactive,inactive,inactive,inactive,inactive,,inactive,inactive
OC(CCN1CCCCC1)(c1ccccc1)c1ccccc1,inactive,13.3 µM (active),23.7 µM (active),21.1 µM (active),inactive,,,inactive,inactive,inactive
O=c1[nH]c(=O)c2ccccc2o1,inactive,inactive,inactive,inactive,inactive,inactive,inactive,,inactive,inactive
CC(C)(CO)[C@@H](O)C(=O)NCCCO,inactive,inactive,inactive,inactive,inactive,inactive,,,,
CC1CCC(C(C)(C)S)C(=O)C1 (centres undefined),inactive,inactive,inactive,inactive,inactive,inactive,inactive,,,
CCCCCCCCCCC,inactive,inactive,inactive,inactive,inactive,inactive,inactive,inactive,inactive,inactive
O=C1CC[C@H](C(=O)N2CCCCC2)N1,inactive,inactive,inactive,inactive,inactive,inactive,,,,
C=CCOCC(O)CCl (centres undefined),inactive,inactive,inactive,inactive,inactive,inactive,inactive,inactive,inactive,inactive
NC(=O)NNC(N)=O,inactive,inactive,inactive,inactive,inactive,inactive,,,,

Structure (SMILES),Potency [1],Potency [2],Potency [3],Potency [4],outcome [5],outcome [6],Potency [7],Potency [8],outcome [9],outcome [10]
CC1=NN(c2ccc(S(=O)(=O)O)cc2)C(=O)C1N=Nc1ccccc1 (centres undefined),inactive,inactive,inactive,inactive,inactive,,,,,
CC(C)=CC(C)(C)C,inactive,inactive,inactive,inactive,inactive,inactive,,,,
Cc1ccccc1C(=O)N1CC/C(=N\OS(=O)(=O)O)c2ccc(Cl)cc21,inactive,inactive,inactive,inactive,inactive,inactive,inactive,,,
COc1cccc2sc(N)nc12,inactive,inactive,inactive,inactive,inactive,inactive,inactive,,,inactive
NS(=O)(=O)c1ccccc1OC(F)(F)F,inactive,inactive,inactive,inactive,inactive,inactive,inactive,,,
CCCCCCCCC(=O)OCC,inactive,inactive,inactive,inactive,,,,,,
Nc1ccnc(=O)[nH]1,inactive,inactive,inactive,inactive,inactive,inactive,inactive,inactive,inactive,inactive
Cc1ccc(S(=O)(=O)NC(=O)NC2CCCCCCC2)cc1,inactive,inactive,inactive,inactive,inactive,inactive,inactive,,,
COc1ccc(/C=N/NC(=O)c2ccncc2)cc1OC,inactive,inactive,inactive,inactive,inactive,inactive,inactive,inactive,inactive,inactive
C/C=C(\C)C(=O)OCC/C=C\CC,inactive,inactive,inactive,inactive,inactive,inactive,,,,
CCCCCCCC[Si](OCC)(OCC)OCC,inactive,inactive,inactive,inactive,inactive,,,,,
CCCCC[Si](OCC)(OCC)OCC,inactive,inactive,inactive,inactive,inactive,inactive,inactive,,inactive,inactive
O=C(O)CCNC(=O)c1ccccc1,inactive,inactive,inactive,inactive,inactive,inactive,inactive,,,
CCN1CN(CC)CN(CC)C1,inactive,inactive,inactive,inactive,inactive,inactive,inactive,,,
CCCOCCOCCOCCO,inactive,inactive,inactive,inactive,inactive,inactive,inactive,inactive,inactive,inactive
SCCSCCS,inactive,inactive,inactive,inactive,inactive,inactive,inactive,,,
Cc1ccccc1OCC1CO1 (centres undefined),inactive,inactive,inactive,inactive,inactive,inactive,inactive,,,
CC(C)c1ccccc1O,inactive,inactive,inactive,inactive,inactive,inactive,inactive,,,
CC(=O)Nc1ccc(C)cc1,inactive,inactive,inactive,inactive,inactive,inactive,inactive,,,

Structure (SMILES),Potency [1],Potency [2],Potency [3],Potency [4],outcome [5],outcome [6],Potency [7],Potency [8],outcome [9],outcome [10]
Cc1ccc2c(c1)c1c3n2CCNC3CCC1 (centres undefined),inactive,11.9 µM (active),11.9 µM (active),16.8 µM (active),inactive,inactive,11.9 µM (active),,,
O=P(O)(O)OCC(O)CO (centres undefined),inactive,inactive,inactive,inactive,inactive,inactive,inactive,,,
O=C1OC(=O)c2ccccc21,inactive,inactive,inactive,inactive,inactive,inactive,inactive,,,
CCC(C)N (centres undefined),inactive,inactive,inactive,inactive,inactive,inactive,inactive,,,
C[C@H](CCC(=O)O)[C@H]1CC[C@H]2[C@@H]3[C@H](O)C[C@@H]4C[C@H](O)CC[C@]4(C)[C@H]3C[C@H](O)[C@]12C,inactive,inactive,inactive,inactive,inactive,inactive,inactive,,,
CC(=O)Nc1ncc([N+](=O)[O-])s1,inactive,inactive,inactive,inactive,inactive,inactive,inactive,,,
COCCOCCOCCOC,inactive,inactive,inactive,inactive,inactive,inactive,inactive,,,
CCOC(=O)CC#N,inactive,inactive,inactive,inactive,inactive,inactive,inactive,,,
O=C(/C=C/c1ccccc1)NCCO,inactive,inactive,inactive,inactive,inactive,inactive,inactive,,,
CC(C)(c1ccc(Oc2ccc3c(c2)C(=O)OC3=O)cc1)c1ccc(Oc2ccc3c(c2)C(=O)OC3=O)cc1,inactive,inactive,inactive,inactive,inactive,inactive,inactive,,,
C=COCCOCCOC=C,inactive,inactive,inactive,inactive,inactive,inactive,inactive,,,
CCc1nccnc1C,inactive,inactive,inactive,inactive,inactive,inactive,inactive,,,
CCS(=O)(=O)CCn1c([N+](=O)[O-])cnc1C,inactive,inactive,inactive,inactive,inactive,inactive,inactive,,,
CN(C)CCOCCN(C)CCO,inactive,inactive,inactive,inactive,inactive,inactive,inactive,,,
Cc1cccc(NC(=S)N(C)C)c1,inactive,inactive,inactive,inactive,inactive,inactive,inactive,,,
O=C(COCCOCCOCC(=O)Nc1c(I)cc(I)c(C(=O)O)c1I)Nc1c(I)cc(I)c(C(=O)O)c1I,inactive,inactive,inactive,inactive,inactive,inactive,inactive,,,
CC(C)CCO,inactive,inactive,inactive,inactive,inactive,inactive,inactive,,,
COc1cc2c(Nc3ccc(Br)cc3F)ncnc2cc1OCC1CCN(C)CC1,23.9 µM (active),5.31 µM (active),5.96 µM (active),6.68 µM (active),inactive,inactive,4.73 µM (active),,,
O=C(O)/C=C/c1ccccc1,inactive,inactive,inactive,inactive,inactive,inactive,inactive,,,
